mcGAS RapidFire – inhibitors of Mus musculus cyclic GMP-AMP synthase, initial high-throughput assay, cell-free, RapidFire MS. 130,000 compounds, 0.18% hits. Q8C6L5. recombinant mouse cGAS, cGAMP by RapidFire MS. AID 1259397, 2018. inhibition, % at 12.5 µM;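 active = inhibition of cGAS enzyme activity at or above 60%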;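 note: enzyme stimulated by 45 bp dsDNA with ATP and GTP substrates; cGAMP share of summed cGAMP plus half ATP and half GTP signals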
Target sequence (Q8C6L5 whole entry, looked up): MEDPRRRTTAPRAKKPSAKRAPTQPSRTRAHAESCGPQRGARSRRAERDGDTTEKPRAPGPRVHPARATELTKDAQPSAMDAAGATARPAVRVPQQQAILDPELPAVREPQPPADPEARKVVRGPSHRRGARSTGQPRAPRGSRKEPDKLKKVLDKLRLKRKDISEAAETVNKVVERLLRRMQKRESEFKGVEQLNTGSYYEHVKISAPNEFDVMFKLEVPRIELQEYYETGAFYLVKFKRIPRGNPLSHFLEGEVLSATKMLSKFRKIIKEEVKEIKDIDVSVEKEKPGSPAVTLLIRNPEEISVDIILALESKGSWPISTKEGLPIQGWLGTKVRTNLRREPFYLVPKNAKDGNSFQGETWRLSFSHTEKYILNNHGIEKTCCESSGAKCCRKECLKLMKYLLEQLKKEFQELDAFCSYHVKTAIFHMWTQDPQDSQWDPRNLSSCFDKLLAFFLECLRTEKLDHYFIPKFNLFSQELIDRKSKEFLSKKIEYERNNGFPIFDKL
Starred values were filed as active, the others as inactive; ! = not active in a repeat. The entries come from a sample that favours hits as a whole.

SMILES	mcGAS RapidFire
O=C(c1c[nH]c(=O)c(Cl)c1)N1CCOC(COc2cccc(C(F)(F)F)c2)C1 (configuration not stated)	-6
O=C(O)c1ccccc1CN1CCCCC1CCn1cccn1 (configuration not stated)	-16
Cc1ccccc1CN1CCN(Cc2nc3scc(-c4ccccc4Cl)c3c(=O)[nH]2)CC1	-12
C/C(=N/N=C1\NC(=O)C(CC(=O)Nc2ccc(Cl)cc2Cl)S1)C(C)C (configuration not stated)	-32
Cc1cc(N2C(=O)c3oc4ccccc4c(=O)c3C2c2cccc(F)c2)no1 (configuration not stated)	84*
O=C1CN(c2ccc(C(=O)N3CCCN(c4ncccn4)CC3)cn2)CCN1	-7
Cc1cc(C)c2c(c1)NC(=O)C2CC(=O)N1CCc2nc[nH]c2C1 (configuration not stated)	-4
CC(Cn1cncn1)NC(=O)c1csc2nc(-c3ccc(C(F)(F)F)cc3)cn12 (configuration not stated)	-4
O=C(NCC(F)(F)F)C1CCCN(C2CCN(CCc3ccccc3)CC2)C1 (configuration not stated)	-3
Cc1cc(C(=O)N2CCN(c3nc4ccc(OC(F)(F)F)cc4s3)CC2)c(C)o1	-10
C/C(=N\N1CCN(C)CC1)c1c(C(F)(F)F)[nH]n(-c2nc3ccccc3s2)c1=O	-2
CCCc1cc(C(=O)N2CCC3(CCC(=O)N(C)CC3)CC2)ccn1	-18
CN(CCCNS(=O)(=O)c1ccc(F)c(F)c1)Cc1ccccc1	-9
CCOC(=O)c1c[nH]cc(C)c1=O	-7
Cc1[nH]n(-c2nc3ccccc3[nH]2)c(=O)c1C	29
N#Cc1c(N)nc2c(c1N)C(Sc1ccccc1)c1ccc(O)cc1O2 (configuration not stated)	87*
O=C1c2c(O)ccc(O)c2C(=O)c2c(NCCNCCO)ccc(NCCNCCO)c21	83*!
O=S(=O)(NCCOc1cc(N2CCCCC2)ncn1)c1ccc(OC(F)(F)F)cc1	2
CCC(C)CN(CC)C(=O)c1csc(Cc2ccccc2F)n1 (configuration not stated)	-6
NC(=O)COc1ccc(Cl)cc1-c1nccn1Cc1ccsc1	-18
COc1ccccc1NS(=O)(=O)c1cc(F)ccc1F	4
NC(Cc1ccc(C(F)(F)F)cc1)c1csc(Nc2cnccn2)n1 (configuration not stated)	-8
NC(Cc1ccc(F)cc1)c1csc(Nc2ccc(C(F)(F)F)cn2)n1 (configuration not stated)	67*
COC(=O)c1ccc(CN2C(=O)C(C)(C)ON=C2c2ccc(C)cc2)o1	25
N#CC1C(=N)SC(=N)C(C#N)C1c1ccc([N+](=O)[O-])cc1 (configuration not stated)	62*
O=C(Nc1ccccc1N1CCOCC1)c1cccc(N2CCCC2=O)c1	-9
COC(=O)C(=Cc1cc(C)n(CC(F)(F)F)c1C)C(C)=O	-12
O=S(=O)(CC1CCCO1)Nc1ccc(N2CCCC2)c(Cl)c1 (configuration not stated)	-22

From PubChem BioAssay
